Experimental data as given in publication PMC7862700, “An all-to-all approach to the identification of sequence-specific readers for epigenetic DNA modifications on cytosine”.

Experiments:
Assay in all cases: DAPPL (digital affinity profiling via proximity ligation, sequencing); 10 mM Tris-HCl pH 7.5, 50 mM NaCl, 1 mM DTT, 4% glycerol, room temperature, 30 min; GST-TFs on glutathione beads, 16-mer random dsDNA library, 0.1% formaldehyde crosslink after washing; high values mean tight binding
FEV = target: T1, FEV (Homo sapiens, UniProt Q99581 1-238); conditions: protein: recombinant; tags: N-terminal GST; dsDNA, one strand shown
T1 sequence: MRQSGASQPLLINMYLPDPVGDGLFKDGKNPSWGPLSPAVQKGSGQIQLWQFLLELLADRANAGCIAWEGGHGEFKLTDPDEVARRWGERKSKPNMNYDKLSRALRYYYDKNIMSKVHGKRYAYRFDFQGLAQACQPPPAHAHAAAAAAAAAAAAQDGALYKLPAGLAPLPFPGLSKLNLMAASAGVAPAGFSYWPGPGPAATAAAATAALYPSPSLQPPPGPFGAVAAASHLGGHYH
Procedure, shortened: (§1)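 Sequencing on an Illumina NextSeq500 followed washing, crosslinking with 0.1% formaldehyde, proximity ligation (BsaI/T4 ligase, 1 h, 37 °C) and PCR amplification of pools that had been incubated for 30 min at room temperature with 200 nmole of a random double-stranded 16-mer DNA library in Tris/NaCl/DTT/glycerol buffer. Each pool held DNA-barcoded human transcription factors, expressed in yeast as GST fusions and captured on glutathione beads, plus a tag-only sample. Binding signal is a hexamer's read frequency for a factor divided by its frequency in the tag-only sample.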

ETV5 = ETV5 (Homo sapiens, UniProt P41161 1-510); conditions: protein: recombinant; tags: N-terminal GST; dsDNA, one strand shown
Sequence of ETV5 (P41161 whole entry): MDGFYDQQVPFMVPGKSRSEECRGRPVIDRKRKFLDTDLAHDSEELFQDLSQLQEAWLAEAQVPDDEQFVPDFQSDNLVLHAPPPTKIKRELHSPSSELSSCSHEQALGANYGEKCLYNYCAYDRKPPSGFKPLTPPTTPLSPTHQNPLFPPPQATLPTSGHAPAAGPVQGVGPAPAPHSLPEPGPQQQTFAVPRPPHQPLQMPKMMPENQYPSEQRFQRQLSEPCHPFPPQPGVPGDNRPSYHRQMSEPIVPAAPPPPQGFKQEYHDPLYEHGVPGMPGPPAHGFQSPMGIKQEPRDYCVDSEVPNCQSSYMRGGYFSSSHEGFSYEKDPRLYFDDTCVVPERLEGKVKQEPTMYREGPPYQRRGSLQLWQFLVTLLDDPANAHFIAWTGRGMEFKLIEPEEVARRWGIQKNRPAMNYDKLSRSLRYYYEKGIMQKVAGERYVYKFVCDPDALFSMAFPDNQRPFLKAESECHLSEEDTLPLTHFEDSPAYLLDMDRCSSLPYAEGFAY
Procedure, shortened: as §1

HSF1 = HSF1 (Homo sapiens, UniProt Q00613 1-529); conditions: protein: recombinant; tags: N-terminal GST; chain copies: 3; dsDNA, one strand shown
Sequence of HSF1 (Q00613 whole entry): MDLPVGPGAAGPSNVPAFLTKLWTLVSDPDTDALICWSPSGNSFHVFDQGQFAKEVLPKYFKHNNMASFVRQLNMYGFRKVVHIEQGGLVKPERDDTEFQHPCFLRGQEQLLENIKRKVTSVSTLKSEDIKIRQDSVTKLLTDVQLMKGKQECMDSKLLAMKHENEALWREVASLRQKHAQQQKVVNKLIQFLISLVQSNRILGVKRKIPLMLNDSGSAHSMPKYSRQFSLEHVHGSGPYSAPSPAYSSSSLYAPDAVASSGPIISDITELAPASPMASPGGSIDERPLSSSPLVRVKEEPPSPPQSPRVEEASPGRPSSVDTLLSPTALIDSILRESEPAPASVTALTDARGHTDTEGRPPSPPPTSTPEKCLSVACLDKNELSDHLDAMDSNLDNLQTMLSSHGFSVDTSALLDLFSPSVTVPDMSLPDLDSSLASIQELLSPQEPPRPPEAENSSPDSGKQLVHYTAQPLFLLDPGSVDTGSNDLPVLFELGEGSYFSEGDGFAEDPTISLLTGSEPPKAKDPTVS
Procedure, shortened: as §1

SPIC = target: T2, SPIC (Homo sapiens, UniProt Q8N5J4 1-248); conditions: protein: recombinant; tags: N-terminal GST; dsDNA, one strand shown
T2 sequence: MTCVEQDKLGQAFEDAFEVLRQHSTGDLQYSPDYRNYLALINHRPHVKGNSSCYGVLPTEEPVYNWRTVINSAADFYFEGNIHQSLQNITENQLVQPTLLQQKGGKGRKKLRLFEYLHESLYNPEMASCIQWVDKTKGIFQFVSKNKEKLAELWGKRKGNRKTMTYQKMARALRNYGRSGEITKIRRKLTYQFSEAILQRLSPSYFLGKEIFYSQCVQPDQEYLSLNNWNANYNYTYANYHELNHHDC
Procedure, shortened: as §1

ELF4 = ELF4 (Homo sapiens, UniProt Q99607 1-663); conditions: protein: recombinant; tags: N-terminal GST; dsDNA, one strand shown
Sequence of ELF4 (Q99607 whole entry): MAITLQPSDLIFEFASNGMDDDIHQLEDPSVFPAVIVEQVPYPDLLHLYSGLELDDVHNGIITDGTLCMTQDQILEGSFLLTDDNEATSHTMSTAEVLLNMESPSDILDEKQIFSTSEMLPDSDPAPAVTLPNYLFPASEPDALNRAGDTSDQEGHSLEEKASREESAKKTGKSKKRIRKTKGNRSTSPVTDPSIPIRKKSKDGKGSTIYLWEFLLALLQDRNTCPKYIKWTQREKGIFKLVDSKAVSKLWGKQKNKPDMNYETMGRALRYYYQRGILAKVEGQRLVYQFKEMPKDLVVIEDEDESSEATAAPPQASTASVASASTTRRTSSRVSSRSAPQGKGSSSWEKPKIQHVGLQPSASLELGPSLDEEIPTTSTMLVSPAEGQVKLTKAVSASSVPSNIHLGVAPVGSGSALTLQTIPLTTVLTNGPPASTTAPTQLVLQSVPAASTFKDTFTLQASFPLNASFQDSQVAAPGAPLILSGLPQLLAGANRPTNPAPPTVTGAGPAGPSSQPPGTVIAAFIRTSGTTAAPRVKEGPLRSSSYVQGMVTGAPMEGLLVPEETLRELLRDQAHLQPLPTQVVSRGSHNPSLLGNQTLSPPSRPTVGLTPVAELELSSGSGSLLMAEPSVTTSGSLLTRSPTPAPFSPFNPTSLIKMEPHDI
Procedure, shortened: as §1

ELK4 = target: T3, ELK4 (Homo sapiens, UniProt P28324-2 1-405); conditions: protein: recombinant; tags: N-terminal GST; dsDNA, one strand shown
T3 sequence: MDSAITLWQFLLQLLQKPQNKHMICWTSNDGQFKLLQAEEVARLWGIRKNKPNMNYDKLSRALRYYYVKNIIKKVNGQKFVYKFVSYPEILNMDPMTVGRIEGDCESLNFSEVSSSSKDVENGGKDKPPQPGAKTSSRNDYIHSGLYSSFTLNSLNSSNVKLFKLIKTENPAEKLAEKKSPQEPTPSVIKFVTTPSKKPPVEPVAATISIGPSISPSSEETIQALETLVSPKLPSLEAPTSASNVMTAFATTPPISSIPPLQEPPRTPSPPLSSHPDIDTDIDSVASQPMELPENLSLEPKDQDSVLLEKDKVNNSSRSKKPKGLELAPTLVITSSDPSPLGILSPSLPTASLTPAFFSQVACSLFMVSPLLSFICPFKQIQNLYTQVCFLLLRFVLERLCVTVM
Procedure, shortened: as §1

ETV2 = target: T4, ETV2 (Homo sapiens, UniProt O00321 1-342); conditions: protein: recombinant; tags: N-terminal GST; dsDNA, one strand shown
T4 sequence: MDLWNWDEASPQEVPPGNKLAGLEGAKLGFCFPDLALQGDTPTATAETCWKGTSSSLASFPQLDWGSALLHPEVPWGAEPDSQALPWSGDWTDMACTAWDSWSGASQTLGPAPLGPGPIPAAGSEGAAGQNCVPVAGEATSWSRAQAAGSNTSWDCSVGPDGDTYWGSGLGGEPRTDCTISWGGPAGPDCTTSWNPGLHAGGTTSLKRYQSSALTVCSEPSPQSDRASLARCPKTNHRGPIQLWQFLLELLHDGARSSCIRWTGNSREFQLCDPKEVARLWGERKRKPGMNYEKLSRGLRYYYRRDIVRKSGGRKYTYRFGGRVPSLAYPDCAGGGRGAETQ
Procedure, shortened: as §1

ELF3 = target: T5, ELF3 (Homo sapiens, UniProt P78545 1-371); conditions: protein: recombinant; tags: N-terminal GST; dsDNA, one strand shown
T5 sequence: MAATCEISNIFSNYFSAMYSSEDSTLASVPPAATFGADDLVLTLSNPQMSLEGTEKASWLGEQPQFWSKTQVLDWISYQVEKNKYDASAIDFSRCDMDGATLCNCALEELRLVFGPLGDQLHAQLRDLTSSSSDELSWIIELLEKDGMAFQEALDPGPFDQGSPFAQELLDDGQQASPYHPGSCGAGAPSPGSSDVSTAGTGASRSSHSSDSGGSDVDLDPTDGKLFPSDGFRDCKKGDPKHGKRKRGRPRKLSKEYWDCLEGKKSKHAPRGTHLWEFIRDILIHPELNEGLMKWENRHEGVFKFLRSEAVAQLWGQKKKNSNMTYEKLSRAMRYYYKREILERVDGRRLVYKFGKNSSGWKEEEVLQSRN
Procedure, shortened: as §1

CRX = CRX (Homo sapiens, UniProt O43186 1-299); conditions: protein: recombinant; tags: N-terminal GST; dsDNA, one strand shown
Sequence of CRX (O43186 whole entry): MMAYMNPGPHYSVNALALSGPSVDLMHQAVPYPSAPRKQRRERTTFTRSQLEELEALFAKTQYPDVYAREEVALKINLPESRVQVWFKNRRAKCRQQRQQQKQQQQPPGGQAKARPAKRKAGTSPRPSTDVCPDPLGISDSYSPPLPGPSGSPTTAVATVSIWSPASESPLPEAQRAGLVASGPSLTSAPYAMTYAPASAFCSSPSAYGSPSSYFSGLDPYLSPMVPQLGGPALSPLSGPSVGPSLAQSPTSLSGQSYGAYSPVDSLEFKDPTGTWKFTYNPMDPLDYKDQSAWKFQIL
Procedure, shortened: as §1

ETV1 = ETV1 (Homo sapiens, UniProt P50549 1-477); conditions: protein: recombinant; tags: N-terminal GST; dsDNA, one strand shown
Sequence of ETV1 (P50549 whole entry): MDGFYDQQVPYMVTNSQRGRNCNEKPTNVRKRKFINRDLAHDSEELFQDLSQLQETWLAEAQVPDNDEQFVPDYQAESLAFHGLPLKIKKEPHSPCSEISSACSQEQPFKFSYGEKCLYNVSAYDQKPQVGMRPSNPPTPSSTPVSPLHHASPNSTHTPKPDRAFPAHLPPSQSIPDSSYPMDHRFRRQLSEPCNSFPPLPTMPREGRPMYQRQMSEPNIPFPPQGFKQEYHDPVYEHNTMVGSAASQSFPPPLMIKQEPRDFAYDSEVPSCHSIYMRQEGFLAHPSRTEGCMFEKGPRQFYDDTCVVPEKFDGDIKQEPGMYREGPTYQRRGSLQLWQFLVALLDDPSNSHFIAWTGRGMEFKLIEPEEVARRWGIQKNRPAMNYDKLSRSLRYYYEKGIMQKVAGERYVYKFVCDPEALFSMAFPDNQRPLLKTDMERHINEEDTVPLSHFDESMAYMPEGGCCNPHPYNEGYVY
Procedure, shortened: as §1

ERF = target: T6, ERF (Homo sapiens, UniProt P50548 1-548); conditions: protein: recombinant; tags: N-terminal GST; dsDNA, one strand shown
T6 sequence: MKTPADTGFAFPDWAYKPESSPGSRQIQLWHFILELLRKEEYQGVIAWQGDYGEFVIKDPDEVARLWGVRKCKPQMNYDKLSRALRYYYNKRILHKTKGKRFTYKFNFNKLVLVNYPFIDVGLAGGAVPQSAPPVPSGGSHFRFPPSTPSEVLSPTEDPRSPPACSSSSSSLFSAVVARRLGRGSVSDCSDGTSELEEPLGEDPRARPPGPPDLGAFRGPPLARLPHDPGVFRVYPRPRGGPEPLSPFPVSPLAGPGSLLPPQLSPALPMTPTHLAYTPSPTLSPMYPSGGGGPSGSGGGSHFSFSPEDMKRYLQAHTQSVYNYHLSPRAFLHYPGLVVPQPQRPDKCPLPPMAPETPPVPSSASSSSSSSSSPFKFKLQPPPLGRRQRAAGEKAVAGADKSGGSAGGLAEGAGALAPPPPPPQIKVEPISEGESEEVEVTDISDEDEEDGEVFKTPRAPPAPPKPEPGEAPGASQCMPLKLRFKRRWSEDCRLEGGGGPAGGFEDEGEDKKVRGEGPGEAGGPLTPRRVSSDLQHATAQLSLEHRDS
Procedure, shortened: as §1

ETV3L = target: T7, ETV3L (Homo sapiens, UniProt Q6ZN32 1-361); conditions: protein: recombinant; tags: N-terminal GST; dsDNA, one strand shown
T7 sequence: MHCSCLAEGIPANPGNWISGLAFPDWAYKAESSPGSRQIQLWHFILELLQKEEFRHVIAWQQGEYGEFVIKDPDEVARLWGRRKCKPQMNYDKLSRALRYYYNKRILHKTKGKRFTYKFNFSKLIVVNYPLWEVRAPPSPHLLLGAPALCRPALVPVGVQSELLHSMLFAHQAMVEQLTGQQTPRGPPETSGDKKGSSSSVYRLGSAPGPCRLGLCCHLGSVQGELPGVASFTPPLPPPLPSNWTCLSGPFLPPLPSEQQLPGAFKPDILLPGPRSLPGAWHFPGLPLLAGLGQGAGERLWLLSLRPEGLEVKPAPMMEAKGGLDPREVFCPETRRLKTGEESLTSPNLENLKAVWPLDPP
Procedure, shortened: as §1

ETS2 = target: T8, ETS2 (Homo sapiens, UniProt P15036 1-469); conditions: protein: recombinant; tags: N-terminal GST; dsDNA, one strand shown
T8 sequence: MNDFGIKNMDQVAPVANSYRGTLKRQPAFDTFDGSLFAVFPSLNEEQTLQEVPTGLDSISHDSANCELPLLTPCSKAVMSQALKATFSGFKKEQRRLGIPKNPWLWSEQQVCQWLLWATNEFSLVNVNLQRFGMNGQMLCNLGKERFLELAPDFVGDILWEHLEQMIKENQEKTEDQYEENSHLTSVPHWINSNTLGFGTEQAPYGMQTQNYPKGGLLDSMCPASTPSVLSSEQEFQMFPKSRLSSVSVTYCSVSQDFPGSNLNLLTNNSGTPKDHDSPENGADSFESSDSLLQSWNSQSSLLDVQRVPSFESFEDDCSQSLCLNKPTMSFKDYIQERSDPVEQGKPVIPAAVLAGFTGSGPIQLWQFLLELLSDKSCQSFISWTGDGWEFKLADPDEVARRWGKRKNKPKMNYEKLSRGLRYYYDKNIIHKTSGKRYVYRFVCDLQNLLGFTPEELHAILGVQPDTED
Procedure, shortened: as §1

SPDEF = target: T9, SPDEF (Homo sapiens, UniProt O95238 1-335); conditions: protein: recombinant; tags: N-terminal GST; dsDNA, one strand shown
T9 sequence: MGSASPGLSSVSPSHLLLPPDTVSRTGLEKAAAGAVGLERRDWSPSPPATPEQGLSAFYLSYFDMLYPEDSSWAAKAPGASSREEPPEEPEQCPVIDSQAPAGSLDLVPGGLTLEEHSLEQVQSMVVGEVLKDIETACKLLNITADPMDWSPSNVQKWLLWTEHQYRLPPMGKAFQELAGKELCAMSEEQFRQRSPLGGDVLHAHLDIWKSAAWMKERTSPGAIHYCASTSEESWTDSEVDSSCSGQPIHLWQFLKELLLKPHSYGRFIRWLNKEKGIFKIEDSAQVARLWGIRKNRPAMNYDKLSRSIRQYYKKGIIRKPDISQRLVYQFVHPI
Procedure, shortened: as §1

ETV7 = target: T10, ETV7 (Homo sapiens, UniProt Q9Y603 1-341); conditions: protein: recombinant; tags: N-terminal GST; dsDNA, one strand shown
T10 sequence: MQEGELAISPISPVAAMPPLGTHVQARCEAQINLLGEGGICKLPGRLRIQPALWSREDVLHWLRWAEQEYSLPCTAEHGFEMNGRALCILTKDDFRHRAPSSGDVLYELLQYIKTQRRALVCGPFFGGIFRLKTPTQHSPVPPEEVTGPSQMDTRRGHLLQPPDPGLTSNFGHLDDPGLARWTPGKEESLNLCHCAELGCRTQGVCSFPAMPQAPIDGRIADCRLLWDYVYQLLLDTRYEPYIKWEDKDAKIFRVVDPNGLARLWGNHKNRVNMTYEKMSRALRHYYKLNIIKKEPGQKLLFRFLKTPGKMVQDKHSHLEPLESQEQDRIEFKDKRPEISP
Procedure, shortened: as §1

ELF5 = target: T11, ELF5 (Homo sapiens, UniProt Q9UKW6-2 1-255); conditions: protein: recombinant; tags: N-terminal GST; dsDNA, one strand shown
T11 sequence: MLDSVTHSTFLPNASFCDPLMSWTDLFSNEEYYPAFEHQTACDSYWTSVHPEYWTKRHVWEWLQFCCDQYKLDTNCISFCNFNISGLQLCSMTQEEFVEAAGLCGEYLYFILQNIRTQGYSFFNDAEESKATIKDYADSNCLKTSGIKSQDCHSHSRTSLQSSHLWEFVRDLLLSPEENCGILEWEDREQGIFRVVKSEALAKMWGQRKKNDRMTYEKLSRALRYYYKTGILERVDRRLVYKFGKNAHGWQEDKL
Procedure, shortened: as §1

ETV3 = target: T12, ETV3 (Homo sapiens, UniProt P41162-2 1-143); conditions: protein: recombinant; tags: N-terminal GST; dsDNA, one strand shown
T12 sequence: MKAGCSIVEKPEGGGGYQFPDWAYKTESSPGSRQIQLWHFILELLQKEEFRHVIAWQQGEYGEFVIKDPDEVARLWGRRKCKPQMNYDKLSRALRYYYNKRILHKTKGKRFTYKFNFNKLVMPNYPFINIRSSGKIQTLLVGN
Procedure, shortened: as §1

ETV6 = ETV6 (Homo sapiens, UniProt P41212 1-452); conditions: protein: recombinant; tags: N-terminal GST; dsDNA, one strand shown
Sequence of ETV6 (P41212 whole entry): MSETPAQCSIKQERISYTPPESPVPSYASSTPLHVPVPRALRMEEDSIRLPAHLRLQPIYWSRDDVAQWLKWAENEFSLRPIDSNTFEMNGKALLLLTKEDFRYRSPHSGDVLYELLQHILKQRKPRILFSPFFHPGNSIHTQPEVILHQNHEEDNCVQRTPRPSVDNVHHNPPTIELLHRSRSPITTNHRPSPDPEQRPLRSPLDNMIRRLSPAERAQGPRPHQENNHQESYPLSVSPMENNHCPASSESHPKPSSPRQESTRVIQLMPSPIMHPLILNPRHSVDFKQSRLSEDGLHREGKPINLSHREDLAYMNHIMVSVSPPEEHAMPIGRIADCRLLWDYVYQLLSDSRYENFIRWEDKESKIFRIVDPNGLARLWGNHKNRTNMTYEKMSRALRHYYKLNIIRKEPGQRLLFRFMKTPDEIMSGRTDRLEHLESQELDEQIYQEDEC
Procedure, shortened: as §1

TCGCTA
binding signal (FEV): 1.08 fold enrichment (6-mer frequency, TF over GST control)
binding signal (ETV5): 1.07 fold enrichment (6-mer frequency, TF over GST control)
binding signal (HSF1): 1.15 fold enrichment (6-mer frequency, TF over GST control)
binding signal (SPIC): 1.06 fold enrichment (6-mer frequency, TF over GST control)
binding signal (ELF4): 1.11 fold enrichment (6-mer frequency, TF over GST control)
binding signal (ELK4): 1.16 fold enrichment (6-mer frequency, TF over GST control)
binding signal (ETV2): 1.24 fold enrichment (6-mer frequency, TF over GST control)
binding signal (ELF3): 1.03 fold enrichment (6-mer frequency, TF over GST control)
binding signal (CRX): 1.12 fold enrichment (6-mer frequency, TF over GST control)
binding signal (ETV1): 1.08 fold enrichment (6-mer frequency, TF over GST control)
binding signal (ERF): 1.16 fold enrichment (6-mer frequency, TF over GST control)
binding signal (ETV3L): 1.09 fold enrichment (6-mer frequency, TF over GST control)
binding signal (ETS2): 1.06 fold enrichment (6-mer frequency, TF over GST control)
binding signal (SPDEF): 1.03 fold enrichment (6-mer frequency, TF over GST control)
binding signal (ETV7): 1.12 fold enrichment (6-mer frequency, TF over GST control)
binding signal (ELF5): 1.06 fold enrichment (6-mer frequency, TF over GST control)
binding signal (ETV3): 1.01 fold enrichment (6-mer frequency, TF over GST control)
binding signal (ETV6): 1.04 fold enrichment (6-mer frequency, TF over GST control)
